# From PubChem BioAssay (NCATS)
# Where “and” joins values, the source holds several entries; their conditions need not be identical. Equal values may be shown once. Inconclusive results are not listed. A call without a number means that no potency is given here. Calls of active or inactive are those of the source. Unless noted, the call rests on the fitted dose curve.
# Key:
# [1] = target: Voltage-gated inwardly rectifying potassium channel KCNH2 (Homo sapiens) (UniProt Q12809); test: qHTS Assay for Small Molecule Inhibitors of the Human hERG Channel Activity (AID 588834; active means well fitted inhibition curve with a large enough effect;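 further: lower thallium flux fluorescence means stronger hERG block; nearly all actives have a fitted effect of over 50% in size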; further: potency means the concentration at half of the fitted maximal effect)
# Outline: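 hERG-BacMam U2OS, 2000 cells/well; 0.7X FluxOR loading 1 hr RT dark; cpd ~10 min 37 °C; stim buffer; FDSS fluorescence 2 min @ 1 s; AC50 Hill fit.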
# [2] = target: Peroxisome proliferator-activated receptor gamma (Homo sapiens) (UniProt P37231); test: qHTS assay for small molecule antagonists of peroxisome proliferator-activated receptor gamma signaling (AID 588537; active means well fitted inhibition curve with a large enough effect in the signal ratio, with a control signal flat, not every such curve was filed as active; the % refers to the signal ratio;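 further: reporter cells co-stimulated with 50 nM rosiglitazone agonist during compound treatment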)
# Outline: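 PPAR-gamma-UAS-bla HEK293 cells (3000/well, 1% charcoal/dextran-stripped FBS) were preincubated 6-6.5 h at 37 C, given titrated compounds, then stimulated with 50 nM rosiglitazone for 16 h. Beta-lactamase activity was read with CCF4 dye; IC50 came from Hill fits.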
# [3] = target: Vitamin D3 receptor (Homo sapiens) (UniProt P11473); test: qHTS assay for small molecule antagonists of vitamin D receptor signaling (AID 588541);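 further: receptor activated by calcitriol during compound treatment; series mostly up to about 77 µM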
# Outline: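 VDR-UAS-bla HEK293T cells (2000/well, 2% charcoal-stripped FBS) were treated with titrated compounds plus 1-alpha,25-dihydroxyvitamin D3 (50 nM or 3 nM final) for 16 h at 37 C. CCF4 beta-lactamase fluorescence was read; Hill fits gave IC50.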
# [4] = target: Vitamin D3 receptor (Homo sapiens) (UniProt P11473); test: qHTS assay for small molecule agonists of vitamin D receptor signaling (AID 588543)
# Outline: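 Reporter cells (HEK293T, VDR-UAS-bla) were seeded in medium with 2% charcoal-stripped serum and incubated 5 h, then compounds in concentration series were added for 16 h at 37 °C. Stimulation was scaled between DMSO basal and 50 nM 1α,25-dihydroxyvitamin D3.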
# [5] = qHTS assay for small molecule agonists of retinoid X receptor alpha signaling (AID 588544); settings: HEK293T RXRa-UAS-bla, beta-lactamase reporter, 18 h; 530 nm emission
# [6] = target: Retinoic acid receptor RXR-alpha (Homo sapiens) (UniProt P19793); test: as above
# [7] = target: Thyroid hormone receptor beta (Homo sapiens) (UniProt P10828); test: qHTS assay for small molecule agonists of thyroid hormone receptor beta signaling (AID 588545)
# Outline: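 Beta-lactamase reporter activity under TR response element control is measured in HEK 293 cells after 18 hrs compound exposure. Signal is ratiometric CCF4 fluorescence, 460/530 nm.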
# [8] = qHTS assay for small molecule antagonists of retinoid X receptor alpha signaling (AID 588546; active means well fitted inhibition curve with a large enough effect in the signal ratio, with a control signal flat, not every such curve was filed as active; the % refers to the signal ratio; further: potency means the concentration at half of the fitted maximal effect;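 on max response: cells stimulated with 9-cis-retinoic acid as agonist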); settings: HEK293T RXRa-UAS-bla, beta-lactamase ratio, antagonist mode; measured here: W530 green channel, cytotoxicity proxy
# Outline: (§1)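 Beta-lactamase reporter inhibition, read as CCF4 fluorescence ratio (ex 405, em 460/530 nm) after 2 h at RT. HEK293T UAS-bla cells, 2500/well, were stimulated with 9-cis-RA at 500 or 100 nM final alongside test compound for 18 h at 37 C.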
# [9] = target: Retinoic acid receptor RXR-alpha (Homo sapiens) (UniProt P19793); test: as above; settings: HEK293T RXRa-UAS-bla, beta-lactamase ratio, antagonist mode
# Outline: as §1
# [10] = target: Thyroid hormone receptor beta (Homo sapiens) (UniProt P10828); test: qHTS assay for small molecule antagonists of thyroid hormone receptor beta signaling (AID 588547; active means well fitted inhibition curve with a large enough effect in the signal ratio, with a control signal flat, not every such curve was filed as active; the % refers to the signal ratio;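 further: cells stimulated with 0.4 nM T3 agonist during compound exposure; series mostly up to about 77 µM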); settings: TR-UAS-bla HEK293, beta-lactamase ratio, antagonist mode, 18 h
# Outline: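 TR-UAS-bla GripTite HEK293 cells in 2% charcoal/dextran FBS medium were preincubated 4 h at 37 C, given compound (0.59 nM to 92 uM) plus 0.4 nM T3 (final) for 18 h, then CCF4 for 2 h at RT; Hill fit gave IC50.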
# Sequence of Retinoic acid receptor RXR-alpha (Homo sapiens) (P19793 whole entry, looked up): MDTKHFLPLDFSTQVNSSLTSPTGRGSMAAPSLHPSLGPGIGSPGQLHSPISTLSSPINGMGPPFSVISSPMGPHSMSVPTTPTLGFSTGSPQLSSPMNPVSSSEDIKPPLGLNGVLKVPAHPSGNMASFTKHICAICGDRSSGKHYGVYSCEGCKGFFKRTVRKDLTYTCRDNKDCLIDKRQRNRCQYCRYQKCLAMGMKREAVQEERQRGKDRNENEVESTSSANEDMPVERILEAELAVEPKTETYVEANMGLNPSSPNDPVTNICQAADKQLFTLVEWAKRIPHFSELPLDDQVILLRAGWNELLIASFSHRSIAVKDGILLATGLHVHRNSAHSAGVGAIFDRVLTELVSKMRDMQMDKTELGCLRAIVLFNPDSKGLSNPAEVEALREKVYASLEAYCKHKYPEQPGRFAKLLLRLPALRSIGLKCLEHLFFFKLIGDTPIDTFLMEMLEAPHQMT
# Sequence of Thyroid hormone receptor beta (Homo sapiens) (P10828 whole entry, looked up): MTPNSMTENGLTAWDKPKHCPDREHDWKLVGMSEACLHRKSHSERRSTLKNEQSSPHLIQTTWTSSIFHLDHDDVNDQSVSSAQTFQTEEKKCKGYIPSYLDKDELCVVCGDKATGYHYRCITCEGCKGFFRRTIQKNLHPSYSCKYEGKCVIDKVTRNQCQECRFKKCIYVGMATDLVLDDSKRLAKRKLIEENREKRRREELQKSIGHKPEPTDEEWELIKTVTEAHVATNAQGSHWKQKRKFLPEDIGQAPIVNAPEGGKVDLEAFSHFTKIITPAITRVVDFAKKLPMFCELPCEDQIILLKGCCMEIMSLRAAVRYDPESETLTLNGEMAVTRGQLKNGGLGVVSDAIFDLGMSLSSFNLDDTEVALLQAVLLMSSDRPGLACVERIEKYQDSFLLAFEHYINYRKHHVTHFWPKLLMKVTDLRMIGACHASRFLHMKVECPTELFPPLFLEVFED
# Sequence of Vitamin D3 receptor (Homo sapiens) (P11473 whole entry, looked up): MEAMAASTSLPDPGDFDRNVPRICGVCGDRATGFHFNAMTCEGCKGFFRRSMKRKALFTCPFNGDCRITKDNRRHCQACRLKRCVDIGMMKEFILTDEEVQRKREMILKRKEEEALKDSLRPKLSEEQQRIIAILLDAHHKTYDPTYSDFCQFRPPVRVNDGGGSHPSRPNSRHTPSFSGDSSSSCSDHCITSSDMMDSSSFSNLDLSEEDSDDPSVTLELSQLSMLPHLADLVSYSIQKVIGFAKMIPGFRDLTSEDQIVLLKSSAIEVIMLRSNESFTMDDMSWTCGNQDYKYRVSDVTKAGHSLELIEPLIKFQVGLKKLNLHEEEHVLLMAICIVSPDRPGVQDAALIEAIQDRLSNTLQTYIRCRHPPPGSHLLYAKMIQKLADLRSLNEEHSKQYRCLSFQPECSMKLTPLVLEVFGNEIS
# Sequence of Peroxisome proliferator-activated receptor gamma (Homo sapiens) (P37231 whole entry, looked up): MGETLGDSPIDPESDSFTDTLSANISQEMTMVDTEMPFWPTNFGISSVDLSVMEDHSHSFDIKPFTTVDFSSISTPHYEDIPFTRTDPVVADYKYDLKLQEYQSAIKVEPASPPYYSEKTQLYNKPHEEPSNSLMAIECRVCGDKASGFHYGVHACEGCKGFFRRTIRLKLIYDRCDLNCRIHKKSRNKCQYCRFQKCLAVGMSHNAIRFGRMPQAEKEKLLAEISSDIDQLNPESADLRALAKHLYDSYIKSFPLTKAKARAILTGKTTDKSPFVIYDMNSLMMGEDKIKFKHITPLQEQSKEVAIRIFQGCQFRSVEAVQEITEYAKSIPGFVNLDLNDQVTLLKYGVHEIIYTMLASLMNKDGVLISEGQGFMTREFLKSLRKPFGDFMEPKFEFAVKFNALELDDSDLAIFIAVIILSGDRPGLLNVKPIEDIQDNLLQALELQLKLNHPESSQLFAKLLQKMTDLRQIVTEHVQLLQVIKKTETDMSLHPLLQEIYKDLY
# Sequence of Voltage-gated inwardly rectifying potassium channel KCNH2 (Homo sapiens) (Q12809 whole entry, looked up): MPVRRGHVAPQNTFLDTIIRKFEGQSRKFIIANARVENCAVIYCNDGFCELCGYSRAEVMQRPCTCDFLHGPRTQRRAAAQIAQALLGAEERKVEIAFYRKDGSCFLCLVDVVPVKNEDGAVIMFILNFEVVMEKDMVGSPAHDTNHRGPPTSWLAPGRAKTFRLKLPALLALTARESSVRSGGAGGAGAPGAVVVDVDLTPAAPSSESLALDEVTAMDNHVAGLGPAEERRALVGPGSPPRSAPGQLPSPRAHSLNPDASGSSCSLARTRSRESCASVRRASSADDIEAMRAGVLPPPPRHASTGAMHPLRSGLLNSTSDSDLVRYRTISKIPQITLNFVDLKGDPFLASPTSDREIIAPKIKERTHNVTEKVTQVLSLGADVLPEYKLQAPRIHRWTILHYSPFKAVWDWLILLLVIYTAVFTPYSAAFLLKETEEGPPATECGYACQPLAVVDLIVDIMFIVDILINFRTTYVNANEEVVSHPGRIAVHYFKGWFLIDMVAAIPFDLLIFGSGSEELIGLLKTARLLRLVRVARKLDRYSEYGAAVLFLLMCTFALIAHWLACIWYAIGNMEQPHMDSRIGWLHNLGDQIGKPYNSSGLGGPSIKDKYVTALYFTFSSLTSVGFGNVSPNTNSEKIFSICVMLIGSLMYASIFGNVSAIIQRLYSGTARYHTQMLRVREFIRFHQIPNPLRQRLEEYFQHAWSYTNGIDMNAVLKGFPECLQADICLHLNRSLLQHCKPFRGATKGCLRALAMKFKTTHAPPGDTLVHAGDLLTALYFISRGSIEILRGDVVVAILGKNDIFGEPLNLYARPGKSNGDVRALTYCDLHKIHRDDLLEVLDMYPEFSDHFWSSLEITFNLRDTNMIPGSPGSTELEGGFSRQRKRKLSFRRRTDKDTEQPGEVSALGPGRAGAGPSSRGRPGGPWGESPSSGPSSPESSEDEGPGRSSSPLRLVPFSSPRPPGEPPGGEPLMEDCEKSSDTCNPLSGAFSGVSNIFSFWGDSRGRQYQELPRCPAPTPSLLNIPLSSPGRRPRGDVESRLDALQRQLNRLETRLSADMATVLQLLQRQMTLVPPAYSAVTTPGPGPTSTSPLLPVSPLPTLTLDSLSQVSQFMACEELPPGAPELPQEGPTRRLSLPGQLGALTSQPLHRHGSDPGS
structure (smiles),measurement,setting,value
COC(=O)C1=C(C#N)NC(C)=C(C(=O)OC(C)C)C1c1cccc([N+](=O)[O-])c1 (configuration not stated),Potency,[1],inactive
CC(O)CO (configuration not stated),outcome,[2],inactive
same,outcome,[3],inactive
same,outcome,[4],inactive
same,max response,[5],-9.84% and -15.2%
same,outcome,[6],inactive
same,outcome,[7],inactive
same,max response,[8],-2.37% and -5.47%
same,max response,[9],9.68% (inactive) and 0.556% (inactive)
same,activity change % (negative = inhibition),[10],11.6% (inactive) and -10.9% (inactive)
same,Potency,[1],inactive
CC(C(=O)O)c1ccc(N2Cc3ccccc3C2=O)cc1 (configuration not stated),Potency,[1],inactive
CC(C)(C)NC(=O)[C@@H]1C[C@@H]2CCCC[C@@H]2CN1C[C@@H](O)[C@H](Cc1ccccc1)NC(=O)[C@H](CC(N)=O)NC(=O)c1ccc2ccccc2n1,outcome,[3],inactive
same,outcome,[7],inactive
same,max response,[8],9.91%
same,Potency,[9],22.4 µM (active)
same,Potency,[1],35.5 µM (active)
O=S(=O)(O)O,outcome,[2],inactive
same,max response,[5],-13.7% and 0.0864%
same,outcome,[6],inactive
same,outcome,[7],inactive
same,max response,[8],-14.3% and 12.6%
same,max response,[9],-0.45% (inactive) and -13.7% (inactive)
same,activity change % (negative = inhibition),[10],16% (inactive) and -10.1% (inactive)
same,Potency,[1],inactive
CO[C@H]1C=CO[C@@]2(C)Oc3c(C)c(O)c4c(O)c(c5c(nc6cc(C)ccn65)c4c3C2=O)NC(=O)/C(C)=C\C=C[C@H](C)[C@H](O)[C@@H](C)[C@@H](O)[C@@H](C)[C@H](OC(C)=O)[C@@H]1C,Potency,[1],inactive
CCC(=O)O[C@]1(C(=O)CCl)[C@@H](C)C[C@H]2[C@@H]3C[C@H](F)C4=CC(=O)C=C[C@]4(C)[C@@]3(F)[C@@H](O)C[C@@]21C,Potency,[1],inactive
CC(C)(C)C1(O)CCN2CC3c4ccccc4CCc4cccc(c43)C2C1 (configuration not stated),Potency,[1],2.82 µM (active)
CCCCCCCC(=O)O,outcome,[3],inactive
same,outcome,[4],inactive
same,max response,[5],23.4% and -6.86%
same,outcome,[6],inactive
same,outcome,[7],inactive
same,max response,[8],-6.98% and -8.84%
same,max response,[9],18.1% (inactive) and 2.05% (inactive)
same,activity change % (negative = inhibition),[10],8.96% (inactive) and 0.409% (inactive)
same,Potency,[1],inactive
IC(I)I,outcome,[2],inactive
same,max response,[5],19.8%
same,outcome,[6],inactive
same,outcome,[7],inactive
same,max response,[8],-9.02% and 2.26%
same,max response,[9],21.1% (inactive) and -13.8% (inactive)
same,activity change % (negative = inhibition),[10],1.7% (inactive) and 9.81% (inactive)
same,Potency,[1],inactive
CC1=CCC(C(C)(C)O)CC1 (configuration not stated),outcome,[2],inactive
same,outcome,[3],inactive
same,outcome,[4],inactive
same,max response,[5],-10.8%
same,outcome,[6],inactive
same,outcome,[7],inactive
same,max response,[8],1.88%
same,max response,[9],-18.6% (inactive)
same,activity change % (negative = inhibition),[10],-18.4% (inactive)
same,Potency,[1],inactive
O=CCCCC=O,outcome,[3],inactive
same,outcome,[4],inactive
same,max response,[5],18.3%
same,outcome,[6],inactive
same,outcome,[7],inactive
same,max response,[8],-9.66%
same,max response,[9],27.6% (inactive)
same,activity change % (negative = inhibition),[10],0.64% (inactive)
same,Potency,[1],inactive
CCOC(C)=O,outcome,[2],inactive
same,outcome,[3],inactive
same,outcome,[4],inactive
same,max response,[5],-19.8%
same,outcome,[6],inactive
same,outcome,[7],inactive
same,activity change % (negative = inhibition),[10],-2.37% (inactive)
same,Potency,[1],inactive
CC1(C)O[C@@H]2C[C@H]3[C@@H]4CCC5=CC(=O)C=C[C@]5(C)[C@H]4[C@@H](O)C[C@]3(C)[C@]2(C(=O)CO)O1,Potency,[1],inactive
O=C(O)CCC(=O)C(=O)O,outcome,[2],inactive
same,outcome,[3],inactive
same,outcome,[4],inactive
same,max response,[5],-2.92%
same,outcome,[6],inactive
same,outcome,[7],inactive
same,max response,[8],-14.3%
same,max response,[9],8.74% (inactive)
same,activity change % (negative = inhibition),[10],1.53% (inactive)
same,Potency,[1],inactive
CCOc1ccc2c(c1)C(C)=CC(C)(C)N2,outcome,[7],inactive
same,activity change % (negative = inhibition),[10],8.54% (inactive)
same,Potency,[1],inactive
CCOC(=O)C1=C(C)NC(C)=C(C(=O)OCC)C1c1ccccc1C=CC(=O)OC(C)(C)C,Potency,[1],inactive
Nc1ccn([C@H]2CS[C@@H](CO)O2)c(=O)n1,outcome,[3],inactive
same,outcome,[4],inactive
same,max response,[5],1%
same,outcome,[6],inactive
same,outcome,[7],inactive
same,max response,[8],-4.12%
same,max response,[9],12.8% (inactive)
same,activity change % (negative = inhibition),[10],10.8% (inactive)
same,Potency,[1],inactive
CCCCC(CC)COC(=O)CC(C(=O)OCC(CC)CCCC)S(=O)(=O)O (configuration not stated),outcome,[4],inactive
same,outcome,[7],inactive
same,activity change % (negative = inhibition),[10],-5.51% (inactive)
C[C@H]1C[C@H]2[C@@H]3CCC4=CC(=O)C=C[C@]4(C)[C@@]3(F)[C@@H](O)C[C@]2(C)[C@@]1(O)C(=O)CO,outcome,[3],inactive
same,outcome,[7],inactive
same,max response,[8],8.66%
same,max response,[9],-12.7% (inactive)
same,Potency,[1],inactive
CCCCCCCC/C=C\CCCCCCCC(=O)O,max response,[5],-22.4% and -10.3%
same,outcome,[6],inactive
same,outcome,[7],inactive
same,max response,[8],-6.26% and -12.6%
same,max response,[9],31.8% (inactive) and 3.81% (inactive)
same,activity change % (negative = inhibition),[10],-12.5% (inactive)
same,Potency,[1],inactive
O=C(Nc1cccc(C(F)(F)F)c1)c1cc(Br)cc(Br)c1O,Potency,[1],inactive
CCCCC/C=C\C/C=C\CCCCCCCC(=O)O,outcome,[2],inactive
same,outcome,[3],inactive
same,outcome,[4],inactive
same,max response,[5],-2.55%
same,outcome,[6],inactive
same,outcome,[7],inactive
same,max response,[8],2.1%
same,max response,[9],12.5% (inactive)
same,activity change % (negative = inhibition),[10],8.73% (inactive) and 0.41% (inactive)
same,Potency,[1],inactive
